Data on 15 compounds can be found in PubChem BioAssay (Tox21).

The nature of assay [1]: qHTS assay to identify small molecule antagonists of the glucocorticoid receptor (GR) signaling pathway - cell viability counter screen (AID 720693). Further: nearly all actives have a fitted effect of over 55% in size. Further: potency means the concentration at half of the fitted maximal effect.
Assay [2] is described as follows: qHTS assay for identifying genotoxic compounds that show differential cytotoxicity against isogenic chicken DT40 cell lines with known DNA damage response pathways - wild type cell line (AID 743012). Further: nearly all actives have a fitted effect of over 60% in size. Further: potency means the concentration at half of the fitted maximal effect. The gist of the method:
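Parental DNA repair-proficient DT40 cells, 300 per well, were pre-incubated ~0.5 h at 37 C/5% CO2, pin-dosed with compounds in DMSO, then incubated 40 h. Viability was read as CellTiter-Glo luminescence after 30 min at room temperature.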
(Quantitative high-throughput screening tests each substance at several concentrations.)

Assay [3] in a line: qHTS assay for identifying genotoxic compounds that show differential cytotoxicity against isogenic chicken DT40 cell lines with known DNA damage response pathways - Rev3 mutant cell line (AID 743014). Further: nearly all actives have a fitted effect of over 55% in size. Further: potency means the concentration at half of the fitted maximal effect.
Assay [4] is described as follows: qHTS assay for identifying genotoxic compounds that show differential cytotoxicity against isogenic chicken DT40 cell lines with known DNA damage response pathways - Rad54/Ku70 mutant cell line (AID 743015). Further: nearly all actives have a fitted effect of over 60% in size. Further: potency means the concentration at half of the fitted maximal effect.
The nature of assay [5]: qHTS assay to identify small molecule antagonists of the androgen receptor (AR) signaling pathway - cell viability counter screen (AID 743033; further: nearly all actives have a fitted effect of over 45% in size; further: potency means the concentration at half of the fitted maximal effect).
A short description of assay [6]: qHTS assay to identify small molecule antagonists of the androgen receptor (AR) signaling pathway using the MDA cell line - cell viability counter screen (AID 743041; further: nearly all actives have a fitted effect of over 45% in size; further: potency means the concentration at half of the fitted maximal effect). An outline of the steps: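 Viability counter screen run alongside the AR antagonist reporter: cells seeded 5 h before compound, R1881 added, 16 h incubation at 37C without CO2, fluorescent CellTiter-Fluor signal quantified.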

Assay [7] in a line: qHTS assay to identify small molecule antagonists of the thyroid receptor (TR) signaling pathway - cell viability counter screen (AID 743064). Further: nearly all actives have a fitted effect of over 50% in size. Further: potency means the concentration at half of the fitted maximal effect. An outline of the steps: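 In rat pituitary GH3.TRE-Luc reporter cells co-exposed to compound and 1 nM T3 for 23.5 h, cytotoxicity was assessed with CellTiter-Fluor in the same wells, read by fluorescence.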
Assay [8] in a line: qHTS assay to identify small molecule antagonists of the thyroid receptor (TR) signaling pathway (AID 743065). Further: nearly all actives have a fitted effect of over 55% in size. Further: potency means the concentration at half of the fitted maximal effect. The gist of the method: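 GH3.TRE-Luc rat pituitary cells carrying two TR response elements driving luciferase were plated for 4 h, given compound plus 1 nM T3 (final), and incubated 23.5 h at 37 C. ONE-Glo luminescence measured reporter inhibition; CellTiter-Fluor fluorescence tracked cytotoxicity.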

The test system of assay [9] is thyroid hormone receptor (rat, GH3 cells). The assay is described as follows: qHTS assay to identify small molecule agonists of the thyroid receptor (TR) signaling pathway (AID 743066; calls by dose curve).
For assay [10], the target named is Estrogen receptor (Homo sapiens) (UniProt P03372). The assay can be described thus: qHTS assay to identify small molecule antagonists of the estrogen receptor alpha (ER-alpha) signaling pathway (AID 743069; active means well fitted curve in the direction sought with a large enough effect in the signal ratio in the repeat runs, not every such curve was filed as active; inconclusive means weak or mixed curves, or effect the other way; inactive means no such curve, though single readings can be large or run the other way; the % refers to the signal ratio; further: potency means the concentration at half of the fitted maximal effect). The gist of the method: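 Estradiol-stimulated ER-alpha-UAS-bla HEK293 cells, 18 hr compound exposure at 37C. LiveBLAzer B/G substrate, 2 hr RT, fluorescence read.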
Sequence of Estrogen receptor (Homo sapiens) (P03372 whole entry, looked up): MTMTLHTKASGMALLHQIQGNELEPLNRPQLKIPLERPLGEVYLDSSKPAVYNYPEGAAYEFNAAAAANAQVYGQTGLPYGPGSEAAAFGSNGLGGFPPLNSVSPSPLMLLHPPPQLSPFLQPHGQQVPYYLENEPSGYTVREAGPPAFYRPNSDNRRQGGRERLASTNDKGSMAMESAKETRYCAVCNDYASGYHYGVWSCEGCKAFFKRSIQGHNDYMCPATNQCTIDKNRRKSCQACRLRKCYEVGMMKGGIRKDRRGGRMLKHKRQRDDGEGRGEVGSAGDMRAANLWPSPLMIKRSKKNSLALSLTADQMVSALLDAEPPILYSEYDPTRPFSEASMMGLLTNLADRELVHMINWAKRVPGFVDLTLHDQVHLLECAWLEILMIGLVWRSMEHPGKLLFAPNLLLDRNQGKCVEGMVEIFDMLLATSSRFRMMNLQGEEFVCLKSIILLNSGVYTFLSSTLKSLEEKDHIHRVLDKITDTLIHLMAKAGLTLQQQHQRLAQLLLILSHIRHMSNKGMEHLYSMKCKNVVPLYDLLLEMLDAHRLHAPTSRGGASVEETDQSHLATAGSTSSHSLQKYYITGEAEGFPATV

Assay [11] is described as follows: qHTS assay to identify small molecule antagonists of the estrogen receptor alpha (ER-alpha) signaling pathway - cell viability counter screen (AID 743074; calls by dose curve;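 further: HEK293 cells carrying ER-alpha-UAS-bla reporter stimulated with 17beta-estradiol; nearly all actives have a fitted effect of over 45% in size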; further: potency means the concentration at half of the fitted maximal effect).
The target of assay [12] is Estrogen receptor (Homo sapiens) (UniProt P03372). The assay can be described thus: qHTS assay to identify small molecule agonists of the estrogen receptor alpha (ER-alpha) signaling pathway (AID 743075; calls by dose curve).
Assay [13] shares this target. The assay is described as follows: qHTS assay to identify small molecule agonists of the estrogen receptor alpha (ER-alpha) signaling pathway using the BG1 cell line (AID 743079). Further: nearly all actives have a fitted effect of over 20% in size. Particulars: BG1Luc4E2 cells, ERE-luciferase agonist, 22 h; activation: at 70.3 µM (top of the series).
The nature of assay [14]: qHTS assay to identify small molecule antagonists of the estrogen receptor alpha (ER-alpha) signaling pathway using the BG1 cell line (AID 743080; calls by dose curve;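 further: BG1 cells stimulated with 17beta-estradiol alongside compound; nearly all actives have a fitted effect of over 25% in size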; further: potency means the concentration at half of the fitted maximal effect). Particulars: BG1Luc4E2 ERE-luciferase antagonist mode, luminescence; activity change, negative = inhibition: at 70.3 µM (top of the series). The gist of the method: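 BG1-Luc-4E2 cells (endogenous full-length ER-alpha, stable 4×ERE-luciferase) were starved 5 days in phenol-red-free medium with 10% charcoal-stripped FBS, plated 24 h, then given compound plus 17beta-estradiol for 21.5 h at 37 C; ONE-Glo luminescence read after 30 min.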

Assay [15] is described as follows: qHTS assay to identify small molecule antagonists of the estrogen receptor alpha (ER-alpha) signaling pathway using the BG1 cell line - cell viability counter screen (AID 743081).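 Further: compound given together with 17beta-estradiol as the ER stimulus; nearly all actives have a fitted effect of over 45% in size.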 Further: potency means the concentration at half of the fitted maximal effect.
Assay [16] deals with Aromatase (Homo sapiens) (UniProt P11511). The assay can be described thus: qHTS assay to identify aromatase inhibitors (AID 743083). Further: nearly all actives have a fitted effect of over 55% in size. Further: potency means the concentration at half of the fitted maximal effect.
Sequence of Aromatase (Homo sapiens) (P11511 whole entry, looked up): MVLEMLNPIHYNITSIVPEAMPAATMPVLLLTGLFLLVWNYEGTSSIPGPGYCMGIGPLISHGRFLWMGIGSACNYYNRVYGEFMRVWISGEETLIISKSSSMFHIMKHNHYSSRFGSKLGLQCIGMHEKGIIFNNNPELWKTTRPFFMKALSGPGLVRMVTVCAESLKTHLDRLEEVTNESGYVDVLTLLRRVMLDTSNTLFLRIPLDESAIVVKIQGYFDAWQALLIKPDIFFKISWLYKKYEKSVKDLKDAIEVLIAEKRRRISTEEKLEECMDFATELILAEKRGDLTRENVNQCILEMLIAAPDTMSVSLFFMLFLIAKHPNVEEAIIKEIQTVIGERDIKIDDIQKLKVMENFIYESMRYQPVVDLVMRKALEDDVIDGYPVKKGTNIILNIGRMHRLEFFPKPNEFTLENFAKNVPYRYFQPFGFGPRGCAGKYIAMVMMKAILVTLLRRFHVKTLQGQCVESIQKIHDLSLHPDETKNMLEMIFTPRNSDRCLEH
Assay [17] addresses Androgen receptor (Homo sapiens) (UniProt P10275). The assay can be described thus: qHTS assay to identify small molecule agonists of the androgen receptor (AR) signaling pathway using the MDA cell line (AID 743040; further: nearly all actives have a fitted effect of over 20% in size). The gist of the method:
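Luminescence from ONE-Glo, read after 30 min at room temperature, reflects MMTV-driven luciferase in MDA-kb2 cells (AR- and GR-responsive). Treatment lasted 16 h at 37C, 0% CO2.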

The target is the same in assay [18]. The assay can be described thus: qHTS assay to identify small molecule antagonists of the androgen receptor (AR) signaling pathway using the MDA cell line (AID 743042). An outline of the steps: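 MDA-kb2 cells (human breast carcinoma, stably carrying an MMTV-luciferase reporter responsive to AR and GR) were plated at 3,000 cells/well and preincubated 5 hr at 37C, then given compound plus R1881 agonist for 16 h. ONE-Glo luminescence was read.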

Assay [19] has the same target. The assay is described as follows: qHTS assay to identify small molecule antagonists of the androgen receptor (AR) signaling pathway (AID 743035; active means well fitted inhibition curve with a large enough effect in the signal ratio in the repeat runs, not every such curve was filed as active; inconclusive means weak or mixed curves, or effect the other way; inactive means no such curve, though single readings can be large or run the other way; the % refers to the signal ratio; further: potency means the concentration at half of the fitted maximal effect). The gist of the method: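 HEK293 cells stably carrying a UAS-driven beta-lactamase reporter (AR-UAS-bla GripTite) were plated for 4 h at 37C, then given compound and the agonist R1881 and incubated 16 h. Reporter activity was read by LiveBLAzer B/G FRET fluorescence after 2 h at room temperature.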

Each structure is given as a SMILES string. Where “and” joins values, the source holds several entries; their conditions need not be identical. Equal values may be shown once. Calls of active or inactive are those of the source. Unless noted, the call rests on the fitted dose curve; in most records, active means well fitted curve in the direction sought with a large enough effect in the repeat runs; inconclusive means weak or mixed curves; inactive means no such curve, though single readings can be large; an effect the other way counts as inactive or inconclusive.

Sequence of Androgen receptor (Homo sapiens) (P10275 whole entry, looked up): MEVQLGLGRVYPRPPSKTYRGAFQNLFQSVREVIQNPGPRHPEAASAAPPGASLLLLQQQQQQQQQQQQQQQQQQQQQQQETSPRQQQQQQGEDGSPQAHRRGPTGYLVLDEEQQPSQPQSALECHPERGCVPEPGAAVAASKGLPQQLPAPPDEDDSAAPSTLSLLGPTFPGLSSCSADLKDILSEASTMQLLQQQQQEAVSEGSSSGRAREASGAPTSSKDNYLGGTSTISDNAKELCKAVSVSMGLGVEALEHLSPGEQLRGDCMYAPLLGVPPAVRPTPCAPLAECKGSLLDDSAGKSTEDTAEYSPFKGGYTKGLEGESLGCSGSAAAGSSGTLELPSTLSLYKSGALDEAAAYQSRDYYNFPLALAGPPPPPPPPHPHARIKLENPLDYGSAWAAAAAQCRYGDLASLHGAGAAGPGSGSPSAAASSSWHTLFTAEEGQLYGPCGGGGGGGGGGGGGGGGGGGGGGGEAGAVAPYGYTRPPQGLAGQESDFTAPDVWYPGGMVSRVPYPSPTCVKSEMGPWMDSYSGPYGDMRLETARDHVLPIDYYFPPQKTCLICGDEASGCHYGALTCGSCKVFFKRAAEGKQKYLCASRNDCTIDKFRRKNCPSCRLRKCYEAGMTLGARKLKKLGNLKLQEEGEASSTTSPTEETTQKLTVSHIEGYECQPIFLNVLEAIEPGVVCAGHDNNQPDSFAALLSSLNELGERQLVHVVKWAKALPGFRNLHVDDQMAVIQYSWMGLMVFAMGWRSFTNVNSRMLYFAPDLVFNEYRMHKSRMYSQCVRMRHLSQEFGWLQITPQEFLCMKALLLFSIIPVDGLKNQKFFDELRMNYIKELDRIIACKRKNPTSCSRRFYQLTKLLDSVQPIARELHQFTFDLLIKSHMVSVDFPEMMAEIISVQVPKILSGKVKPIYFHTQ

Turning to `CCCCOC(=O)C(C)CC` (stereo not given), the Potency entry in assay [1], in assay [6], in [7], in [8], in assay [9] and in assay [10] was “inactive” throughout. Besides, the Potency entry in assay [11], in assay [12], in assay [13], in [14], in [15] and in assay [16] was “inactive” each time. For the same compound, the Potency is 12.2 µM (active) in assay [2], 13.7 µM (active) in assay [3], 13.7 µM (active) in [4] and 43.6 µM (active) in assay [5].

For `COCC(=O)O[C@]1(CCN(C)CCCc2nc3ccccc3[nH]2)CCc2cc(F)ccc2[C@@H]1C(C)C`, the Potency in [1] was 10.7 µM (active); in [2], 2.37 µM (active); in assay [3] it was 4.22 µM (active); in assay [4] it was 4.73 µM (active); in assay [5], 10.7 µM (active); in assay [18] it was 7.5 µM (active). The Potency in assay [7] was 1.5 µM (active); in assay [8], 1.88 µM (active); in assay [11], 9.52 µM (active); in assay [15] it was 26.6 µM (active); in assay [16] it was 13.3 µM (active). In assay [17], the Potency result was “inactive”.

For `Cc1cccc(Br)c1`, the Potency entry in assay [1], in [2], in assay [3], in [4], in assay [5] and in assay [6] was “inactive” in each case. Besides, the Potency result in assay [7], in [9], in assay [11], in assay [15] and in assay [16] was “inactive” throughout.

For `O=C(O)CCCCCCC(=O)O`, the Potency result in assay [1], in assay [2], in assay [3], in assay [4], in [5] and in assay [6] was “inactive” throughout. Also, the Potency entry in [7], in [8], in assay [9], in [11], in assay [15] and in [16] was “inactive” throughout.

On to `CCCCCCCCCCCCN(CCO)CCO`, for which the Potency was 34.5 µM (active) in assay [1]; 0.86 µM (active) in [2]; 0.172 µM (active) in [3]; 0.609 µM (active) in assay [4]; 43.5 µM (active) in assay [5]; 19.3 µM (active) in [6]. In addition, the Potency was 15.3 µM (active) in [18], 48.8 µM (active) in [11], 68.3 µM (active) in assay [14] and 30.5 µM (active) in assay [16]. For the same compound, the Potency result in assay [17], in assay [9] and in assay [12] was “inactive” throughout.

Regarding `CC(C)c1cccc(C(C)C)c1N1C(=O)c2ccc(O)cc2C1=O`, the Potency in [1] was 43.6 µM (active); in [2] it was 8.63 µM (active); in assay [3] it was 7.7 µM (active); in assay [4], 8.63 µM (active); in assay [5], 38.9 µM (active); in [8], 4.86 µM (active). Besides, the Potency in [16] is 54.5 µM (active). Besides, the Potency entry in assay [6] was “inactive”.

In the case of `Cn1cnc2ncnc(N)c21`, the Potency entry in [1], in assay [2], in [3], in assay [4], in [5] and in assay [6] was “inactive” in each case. The Potency result in assay [7], in assay [9], in assay [10], in assay [11], in [12] and in assay [13] was “inactive” each time. Also, the Potency result in [14], in [15] and in assay [16] was “inactive” throughout.

Regarding `CCN=c1cc2oc3cc(NCC)c(C)cc3c(-c3ccccc3C(=O)OCC)c-2cc1C`, the Potency in assay [1] is 21.8 µM (active) and 21.9 µM (active); in assay [2], 484 nM (active) and 172 nM (active); in [3] it was 384 nM (active) and 137 nM (active); in assay [4] it was 305 nM (active) and 109 nM (active); in [5] it was 689 nM (active) and 1.23 µM (active); in [19] it was 0.154 µM (active). In addition, the Potency was 108 nM (active) and 96.9 nM (active) in assay [18]; 1.08 µM (active) and 1.22 µM (active) in assay [7]; 48.8 nM [inconclusive] (active) and 155 nM [inconclusive] (active) in assay [10]; 24.5 µM (active) and 21.9 µM (active) in assay [11]; 172 nM (active) and 217 nM (active) in [14]; 3.84 µM (active) and 5.45 µM (active) in assay [15]. Moreover, the Potency in [16] is 193 nM (active) and 137 nM (active). Moreover, the Potency result in assay [17], in [9] and in [12] was “inactive” each time.

As to `ClC/C=C\CCl`, the Potency result in [1], in [2], in [3], in assay [4], in [5] and in assay [6] was “inactive” in each case. The Potency result in assay [8], in assay [9], in assay [10], in [11], in assay [12] and in [13] was “inactive” in each case. Further, the Potency result in [14], in [15] and in assay [16] was “inactive” throughout.

Turning to `CCCC(CC)CCCCCCCN` (stereo not given), the Potency entry in [1], in [2], in assay [4], in assay [5], in assay [6] and in [7] was “inactive” in each case. Also, the Potency entry in [8], in [9], in assay [10], in assay [11], in [12] and in [13] was “inactive” each time. In addition, the Potency result in assay [14], in assay [15] and in [16] was “inactive” throughout.

`Cc1ccc2ccc3cccc4ccc1c2c34`: the Potency entry in assay [1], in assay [2], in assay [3], in assay [4], in assay [7] and in assay [9] was “inactive” throughout. The Potency result in [12], in assay [13], in assay [14], in assay [15] and in assay [16] was “inactive” in each case.

Take `CC(C)c1ccc(O)c(C(C)C)c1`: the Potency result in [1], in [6], in assay [9], in [10], in assay [12] and in assay [13] was “inactive” in each case. In addition, the Potency entry in [15] was “inactive”. For the same compound, the Potency was 54.5 µM (active) in assay [2]; 54.5 µM (active) in assay [3]; 48.6 µM (active) in assay [4]; 49 µM (active) in assay [5]; 54.5 µM (active) in assay [14].

Turning to `CCCCNc1c(C(=O)OCC)c(C)nc2c1cnn2CC`, the Potency result in assay [1], in [5], in assay [9], in [10], in [11] and in [12] was “inactive” each time. For the same compound, the Potency result in [13], in assay [14], in assay [15] and in assay [16] was “inactive” each time. Moreover, the values for the Potency in [2], in assay [3] and in assay [4] were 21.1 µM (active), 23.7 µM (active) and 26.6 µM (active), respectively.

Consider `COc1cccc(CCc2ccccc2OCC(CN(C)C)OC(=O)CCC(=O)O)c1` (stereo not given), for which the Potency result in assay [1], in [5], in [10], in assay [11], in assay [12] and in assay [13] was “inactive” throughout. Besides, the Potency result in assay [14], in assay [15] and in assay [16] was “inactive” throughout. Besides, the Potency in [2] is 8.41 µM (active); in assay [3], 10.6 µM (active); in assay [4], 11.9 µM (active); in [7], 23.7 µM (active).

In the case of `CC(C)N=C(N)/N=C(\N)Nc1ccc(Cl)cc1`, the Potency result in [1], in assay [6], in assay [9], in assay [10], in assay [11] and in assay [12] was “inactive” in each case. The Potency result in assay [13], in assay [14], in assay [15] and in assay [16] was “inactive” throughout. In addition, the Potency in assay [2] was 3.59 µM (active); in assay [3] it was 12.7 µM (active); in [4], 10.1 µM (active).
